Compound activity (PubChem BioAssay)
KDM5B inh: Primary screen for KDM5B Histone Demethylases FDH-coupled qHTS | KDM5B demethylase, FDH-coupled NADH fluorescence (FDH is formaldehyde dehydrogenase) | Potency, µM (series often up to 57.7 µM), actives largely listed as inhibitors | 220,000 compounds, 2.6% hits | AID 1347165, 2019; active means well fitted inhibition curve with a large enough effect; further: nearly all actives have a fitted effect of over 70% in size
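KDM5BΔAP (200 nM final) in 50 mM HEPES pH 7.5, 0.01% Tween-20 was preincubated 10 min at RT with compound over a concentration range. Substrate mix (H3K4me3 12.5 µM, α-KG 25 µM, Fe²⁺, ascorbate, NAD⁺, FDH) was added, and NADH fluorescence change over 30 min gave dose-response curves.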
Large screens that a line does not name were inactive. The full list was thinned out, with hits kept by preference.

Cc1cc(C(=O)N2CCN(S(=O)(=O)c3cc(Cl)ccc3Cl)CC2)c(C)n1Cc1ccco1	none
O=C1NC(=NC2CCCCC2)C2(CCCN(CC3CC3)C2)N1c1cc(F)cc(F)c1 (stereo unspecified)	none
O=C(C1=Cc2cc(Cl)ccc2OC1)N1CCN(S(=O)(=O)c2cc(F)ccc2F)CC1	none
CC(C)CN1C(=O)COC[C@@H]1[C@H](O)c1ccc(NC(=O)c2cccnc2)cc1	none
COc1ccc(Nc2ccc3c(n2)CN(Cc2ccccc2C)C(=O)CO3)cc1	KDM5B inh 35µM
COc1ccc(C(=O)O)cc1S(=O)(=O)Nc1cc(Cl)ccc1Cl	none
COc1c(Cl)cc(Cl)cc1CNCc1cccnc1	none
COc1cccc(CN2C(=O)N(c3cccc(OC)c3)S(=O)(=O)c3ccccc32)c1	none
O=C(NCc1cccnc1)[C@@H]1C[C@@H](O)CN1C1CCN(C(=O)c2ccsc2)CC1	none
COC(=O)C1=C(C)N=C2SC=C(CC(=O)N(C)Cc3ccco3)N2C1c1ccc(Cl)cc1 (stereo unspecified)	KDM5B inh 18µM
Cn1c(-c2ccc(Cl)cc2Cl)cc2ccccc21	none
Cc1cn2nc(C(=O)NCc3ccc4c(c3)OCO4)cc2c(N2CCCC2)n1	KDM5B inh 25µM
CC(c1cc(F)ccc1F)N(C)CCS(=O)(=O)CCC(N)=O (stereo unspecified)	none
Oc1ccccc1CN1CCC(n2cc(-c3ccc(F)cc3)nn2)CC1	none
CCCCn1c(=O)[nH]c(=O)c2c1nc(CSc1nnc(-c3ccco3)n1C1CCCCC1)n2CC	none
CCOc1cc2cc(C(=O)c3cc(C)ccc3O)cnc2cc1OC	none
CC(C)(C)c1ccc(C(=O)NCCCNC(=O)c2ccc(C(C)(C)C)cc2)cc1	none
Cc1cccc(NC(=S)NNC(=O)C(c2ccccc2)c2ccccc2)c1C	none
Cc1noc2nc(-c3ccccc3)cc(C(=O)NCc3ccc(N4CCOCC4)nc3)c12	none
CC(C)Cc1nc2nccc(-c3ccccc3)n2n1	KDM5B inh 28µM
Cc1ccc(S(=O)(=O)N2CCCC2C(=O)n2nc(C)c(Sc3ccccc3)c2C)cc1 (stereo unspecified)	none
Nc1ncnc(Nc2ccc(Cl)cc2)c1[N+](=O)[O-]	none
Cc1nnc2n1CCC(NC(=O)NCc1ccco1)CC2 (stereo unspecified)	none
O=C(NCCc1ccc(Cl)cc1)c1cc(-c2cnccc2Cl)c2cccn2n1	none
CC(C)(C)C(=O)/C(C#N)=C/c1ccccc1OCc1ccc(Cl)cc1	none
CCOc1ccc(CC(=O)NC2CCN(c3cc(-c4ccc(F)cc4)[nH]n3)C2)cc1OCC (stereo unspecified)	KDM5B inh 8.9µM
CCc1ccc(C(=O)N2CCC(Cc3nc(-c4ccc(OC)cc4)no3)CC2)cc1	none
COc1ccc(CN(C)C(=O)c2cc(=O)[nH]c3ccccc23)c(OC)c1	none
O=C(NCc1ccccn1)c1ccc2ccccc2c1	none
CN(C)S(=O)(=O)c1cccc(NC(=O)c2nn(Cc3ccccc3)c(=O)c3ccccc23)c1	none
O=C(NCCNC(=O)C1CC1)c1cc2ccccc2[nH]1	none
CC(=O)NCCNC(=O)[C@@H]1Cc2cn(Cc3c(C)noc3C)c3cccc(c23)[C@H](CC(C)C)N1	none
Cc1ccc2c(=O)cc(C(=O)NCC(c3ccco3)N3CCOCC3)oc2c1C (stereo unspecified)	none
COCCNc1oc(COc2ccc(-c3ccccc3)cc2)nc1C#N	none
CCN(CC)Cc1ccc(CNC(=O)CCC2CCCC2)cc1	none
CC(CNC(=O)c1cc(C2CC2)nc2ccccc12)c1ccccc1 (stereo unspecified)	none
COc1ccc(-c2noc(-c3cccc(NC(=O)C4CC(=O)N(c5ccc(OC)cc5)C4)c3)n2)cc1 (stereo unspecified)	none
COC[C@@H]1CN(c2ncccn2)C[C@H]1C(=O)NCCn1cccn1	KDM5B inh 20µM
C=CCN(Cc1ccc(C#N)cc1)S(=O)(=O)c1cccs1	none
CC[C@H](C)[C@H](NC(=O)c1ccccc1)C(=O)O	none
COCCN1C(=O)[C@@H]2C[C@@H](CN2Cc2ccc(Cl)cc2)Oc2ccccc21	none
O=C1CC(c2ccccc2)N(Cc2ccc(F)c(F)c2)CCCCCN1 (stereo unspecified)	none
CCNC(=O)N1CCCC1c1noc(COc2ccc(F)cc2)n1 (stereo unspecified)	none
CCOc1cccc(-c2nnc3n2N=C(c2ccc4ccccc4c2)CS3)c1	none
N#Cc1ccccc1O	none
O=C(OCC(=O)N1CCCCC1)c1ccccc1-c1nc2ccccc2s1	none
Cn1nc(C(=O)N2CCN(c3cccc(Cl)c3)CC2)c2ccccc2c1=O	none
O=c1c2nc(-c3ccccc3)ccc2ncn1-c1ccccc1	KDM5B inh 40µM
CCOC(=O)C(CC(C(=O)OCC)C(=O)OCC)C(=O)OCC	none
CC(=O)c1ccc(OCc2coc(-c3cccc(F)c3)n2)cc1	none
COc1ccc(CNC(=O)c2cc3c(N4CCCC4)nc(C)cn3n2)cc1	none
